Assay outcomes from PubChem.
In the library only some 4.6% were active in any assay of this set; here they are far more common.
TIM10 inh = growth inhibitors of TIM10 yeast strain; S. cerevisiae TIM10 strain growth, BacTiter-Glo luminescence, 24 h; inhibition, % at 10 µM; actives 1.4% (n = 330,000);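 active = inhibition of 40% or more at the single tested concentration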;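 also: wild-type TIM10 isogenic control strain grown at permissive 25 °C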
SKKanGAS inh = SKKanGAS growth inhibition; AID 1662; inhibition, % at 7.5 µM; S. pyogenes SKKanGAS, kanamycin growth, BacTiter-Glo, 6 h; actives 1.3% (n = 300,000);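 active = mean replicate score, as percent of positive control median, at least 50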;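 also: strain carries kanamycin resistance gene driven by streptokinase promoter and grows in 40 µg/ml kanamycin; loss of luminescence reflects streptokinase promoter inhibition or plain growth inhibition; 0% = median of DMSO wells and 100% = positive control at its reference dose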
NALP3 yeast inh = blocks the NALP3 inflammasome reconstituted in yeast. AID 2825. Yeast reconstituted NLRP3/ASC/caspase-1, beta-gal luminescence, 24 h. inhibition, % at 10 µM. actives 0.39% (n = 330,000);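 active = inhibition of 50% or more; inactive = inhibition below 50%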;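 also: plate controls were induced DMSO wells for no effect and uninduced yeast grown without galactose for full effect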
tim23-1 inh = growth inhibitors of tim23-1 mutant yeast. actives 1.3% (n = 330,000). inhibition, % at 20 µM. AID 463212. S. cerevisiae tim23-1 growth, BacTiter-Glo luminescence, 24 h;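 active = growth inhibition of the mutant yeast at or above 50%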;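 also: temperature-sensitive mutant grown at 25 °C; plate controls were DMSO-treated mutant yeast for no effect and medium wells lacking yeast for full effect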
tim10-1 inh = inhibits growth of tim10-1 mutant yeast; inhibition, % at 20 µM; AID 463190; actives 2.2% (n = 330,000); S. cerevisiae tim10-1 ts strain growth, BacTiter-Glo, 24 h;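 active = inhibition of at least 40%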;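 also: mutant grown at 25 °C; 0% = DMSO wells with yeast and 100% = wells holding no yeast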
tim10-1 conf = tim10-1 yeast growth inhibition, confirmed | shares compounds with tim10-1 inh | S. cerevisiae tim10-1 ts strain growth, BacTiter-Glo, 24 h | inhibition, % at 20 µM | actives 56% (n = 7,400) | AID 463213;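 active = inhibition of yeast growth at or above a set limit in either of two repeat tests at 20 µM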;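 also: tim10-1 mutant grown at permissive 25 °C to find synthetic lethal compounds; 0% = DMSO yeast wells and 100% = medium wells without yeast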
Active calls of the source: *; / = no result given.

SMILES	TIM10 inh	SKKanGAS inh	NALP3 yeast inh	tim23-1 inh	tim10-1 inh	tim10-1 conf
Cc1ccc(-c2cnn(-c3ccccc3)c2N)cc1	-2.3	10.5	13.7	18.2	24.3	/
CC1(C)C(=O)OC(c2ccc([N+](=O)[O-])cc2)C(C)(C)C1=O (configuration not stated)	-13.0	3.0	14.0	8.8	1.4	/
COc1cc2c(c3oc(-c4ccccc4)cc(=O)c13)C=CC(C)(C)O2	17.3	2.8	3.4	46.6	47.0*	-0.8
Fc1ccc(N2CCN(c3cnc4ccccc4n3)CC2)cc1	1.5	2.1	24.1	13.5	-24.0	/
CCCCCc1nnc(NC(=O)C2COc3ccccc3O2)s1 (configuration not stated)	20.6	12.7	39.9	49.8	45.7*	40.2*
CN1CCN(c2ccccc2NC(=O)c2ccc(-c3cccc([N+](=O)[O-])c3)o2)CC1	/	-2.8	/	/	/	/
O=C(c1ccc(-c2ccccc2)cc1)N1CCN(C(=O)c2ccco2)CC1	3.2	-1.0	12.2	9.4	11.2	/
Cn1c(=O)c2c(nc(Oc3ccc(-c4ccccc4)cc3)n2C)n(C)c1=O	19.0	35.6	30.0	13.9	40.1*	4.8
COc1ccc2nc(N3CCC(C)CC3)c(C#N)cc2c1	3.5	-5.0	5.2	20.9	46.0*	9.2
Nc1ccccc1C(=O)NNC1=C(C(=O)C(F)(F)F)CCC1	-4.9	-1.9	1.4	1.6	13.4	/
Cc1ccc(C)c(NCCC#N)c1	-2.1	1.1	-4.7	3.1	6.1	/
NC(=O)c1c(NC(=O)CSc2nc3c(c(C(F)(F)F)n2)CCc2ccccc2-3)sc2c1CCCC2	-0.9	2.9	-9.0	21.2	-1.3	/
CC(=O)NC(=S)Nc1ccc([N+](=O)[O-])cc1C	-0.1	-0.2	16.4	-0.7	-0.7	/
O=C1CN(C(=O)c2c(F)cccc2F)C(c2ccc(F)cc2)c2cc(Br)ccc2N1 (configuration not stated)	7.4	-0.8	-5.6	25.9	41.2*	29.5*
N/C(CCS(=O)(=O)c1ccc(Cl)cc1)=N\OC(=O)c1ccccc1C(F)(F)F	33.9	-4.1	-7.5	34.6	64.0*	77.8*
CCn1c(SCc2cccc(C)c2)nnc1-c1ccccc1	29.2	0.0	-8.0	37.3	47.4*	29.1
CS/C(=N/S(=O)(=O)c1ccc(C)cc1)c1ccccc1	-9.2	-1.0	-15.7	14.7	-4.7	/
CC1CCCC(N2C(=O)NC(NC(=O)c3ccco3)(C(F)(F)F)C2=O)C1C (configuration not stated)	7.3	0.5	-3.3	20.6	46.6*	25.7
Nc1nc2ccc(S(=O)(=O)N3CCCCC3)cc2s1	2.4	-1.3	17.3	14.6	40.2*	19.5
CC(C)CCNC(=O)NC(=O)COC(=O)/C=C/c1cccc([N+](=O)[O-])c1	24.8	7.2	15.6	18.1	42.5*	18.5
Cc1ccc(C)c(N2CCN(C(=O)c3ccc4c(c3)c(C)c(C)n4C)CC2)c1	26.8	24.1	7.9	35.6	43.4*	17.8
COc1ccc2ccccc2c1/C=N/NC(=S)NCCN1CCOCC1	20.7	6.5	2.3	8.7	22.9	/
CCOc1ccc(N2C(=O)CC(NCCNc3ccc([N+](=O)[O-])cn3)C2=O)cc1 (configuration not stated)	5.8	3.0	11.3	11.8	53.2*	28.5*
CN1CCN(c2ccccc2NC(=O)c2ccc(-c3ccc(Cl)c(Cl)c3)o2)CC1	38.3	31.2	30.4	23.7	54.9*	37.5*
C/C(=N\OCC(=O)OCC(=O)NCc1ccccc1)c1ccc2c(c1)OCO2	-6.2	-10.5	10.1	19.7	12.7	/
O=C(NCCS(=O)(=O)N1CCCCCC1)c1ccccc1	-13.9	-6.5	7.9	-14.1	-4.5	/
Cc1c(/C=N/NC(=O)CNc2ccccc2)c2ccccn2c1C(=O)c1ccccc1	10.9	24.8	12.8	28.7	40.1*	19.2
CC(C)(C)c1ccc(/C=C/C(=O)c2ccc(NC3=NCCCS3)cc2)cc1	26.1	/	8.0	35.0	43.0*	35.4*
COc1ccc(OC2CCN(S(=O)(=O)c3ccc(OC)cc3)CC2)cc1	8.4	-5.8	25.9	45.1	43.0*	42.0*
CNc1nc(Cl)nc(NC(C)(C)C)n1	0.6	-9.8	-5.9	-4.7	-1.1	/
